# Experimental data from PubChem BioAssay (NCATS).
# Records with an inconclusive call do not appear. A call without a number means that no potency is given here. Calls of active or inactive are those of the source. The call rests on the fitted dose curve; in most records, active means well fitted inhibition curve with a large enough effect; inconclusive means small, poorly fitted or top-dose-only effect; inactive means flat fitted curve, though single readings scatter.
# Tests used:
# Test in all cases: qHTS profiling for inhibitors of Plasmodium falciparum proliferation (AID 504749); further: nearly all actives have a fitted effect of over 60% in size
# Conditions in all cases: P. falciparum in erythrocytes, SYBR Green DNA, 72 h; series mostly up to 28.7 µM
# [1] = system: 3D7
# How it was run: (§1)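 SYBR Green fluorescence of parasite DNA, read after lysis and overnight dark incubation, measured growth over 72 h in erythrocyte culture at 0.3% parasitemia and 2.5% hematocrit. Data normalised to DMSO and 0.29 uM artemisinin, with plate-drift correction.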
# [2] = system: CP185
# How it was run: as §1
# [3] = system: CP203
# How it was run: as §1
# [4] = system: CP211
# How it was run: as §1
# [5] = system: CP217
# How it was run: as §1
# [6] = system: CP250
# How it was run: as §1
# [7] = system: CP252
# How it was run: as §1
# [8] = system: CP256
# How it was run: as §1
# [9] = system: CP265
# How it was run: as §1
# [10] = system: CP291
# How it was run: as §1
# [11] = system: CP305
# How it was run: as §1
# [12] = system: CP315
# How it was run: as §1
# [13] = system: CP335
# How it was run: as §1
# [14] = system: DIV30
# How it was run: as §1
# [15] = system: Dd2
# How it was run: as §1
# [16] = system: ECU
# How it was run: as §1
# [17] = system: HB3
# How it was run: as §1
# [18] = system: N140
# How it was run: as §1
# [19] = system: TAB113
# How it was run: as §1
# [20] = system: CP262
# How it was run: as §1
# Potency means the concentration at half of the fitted maximal effect.
Compound,Potency [1],Potency [2],Potency [3],Potency [4],Potency [5],Potency [6],Potency [7],Potency [8],Potency [9],Potency [10],Potency [11],Potency [12],Potency [13],Potency [14],Potency [15],Potency [16],Potency [17],Potency [18],Potency [19],Potency [20]
CC(Cc1ccccc1)N(C)C (stereo not drawn),inactive,inactive,inactive,inactive,inactive,inactive,inactive,inactive,inactive,inactive,inactive,inactive,inactive,inactive,inactive,inactive,inactive,inactive,inactive,–
CC12CCC3C4CCC(=O)C(O)=C4CCC3C1CCC2OC(=O)CCC1CCCC1 (stereo not drawn),inactive,inactive,inactive,inactive,inactive,inactive,inactive,inactive,inactive,inactive,inactive,inactive,inactive,inactive,–,inactive,inactive,inactive,inactive,inactive
CCN(CC)C(=O)N[C@@H]1C=C2c3cccc4[nH]cc(c34)C[C@H]2N(C)C1,–,–,inactive,–,–,–,–,–,10000 nM (active),–,–,inactive,–,8490 nM (active),14100 nM (active),–,–,12600 nM (active),7940 nM (active),–
C[C@]12CC[C@H]3[C@@H](CC[C@@]45O[C@@H]4C(=O)C(C#N)C[C@]35C)[C@@H]1CC[C@@H]2O (stereo partly drawn),inactive,–,inactive,inactive,–,–,–,–,–,inactive,inactive,inactive,inactive,inactive,inactive,–,inactive,–,–,inactive
CCC/C=C/C=C/C(=O)OC1/C(=C/C(=O)OC)CC2CC(C(C)O)OC(=O)CC(O)CC3CC(OC(C)=O)C(C)(C)C(O)(CC4C/C(=C/C(=O)OC)CC(/C=C\C(C)(C)C1(O)O2)O4)O3 (stereo not drawn),2820 nM (active),1000 nM (active),–,–,794 nM (active),1000 nM (active),1260 nM (active),1260 nM (active),1410 nM (active),2690 nM (active),1900 nM (active),–,1900 nM (active),1070 nM (active),2240 nM (active),1260 nM (active),2240 nM (active),1120 nM (active),1780 nM (active),–
C=CC[C@]1(O)CCC2C3CCC4=CCCCC4C3CCC21C (stereo partly drawn),inactive,inactive,inactive,inactive,inactive,inactive,inactive,inactive,inactive,inactive,inactive,inactive,inactive,inactive,–,inactive,–,inactive,inactive,inactive
C#CC1(O)C=CC2C3CCC4=CC(=O)CCC4C3CCC21CC (stereo not drawn),–,–,–,–,inactive,–,inactive,–,–,15100 nM (active),–,–,–,–,inactive,inactive,10000 nM (active),inactive,–,–
NC(Cc1ccc(Oc2cc(I)c(O)c(I)c2)c(I)c1)C(=O)O (stereo not drawn),inactive,inactive,inactive,inactive,inactive,inactive,inactive,inactive,inactive,inactive,inactive,inactive,inactive,inactive,inactive,inactive,inactive,–,inactive,inactive
O=C1CC2OCC=C3CN4CCC56c7ccccc7N1C5[C@H]2[C@H]3C[C@H]46 (stereo partly drawn) (tested in a mixture with another compound),–,inactive,–,inactive,inactive,inactive,inactive,inactive,inactive,inactive,–,inactive,inactive,–,–,–,–,inactive,inactive,–
CC(C)CCC(=O)OC1CCC2C3CCC4=CC(=O)CC[C@]4(C)C3CC[C@]12C (stereo partly drawn),–,10000 nM (active),inactive,inactive,–,10000 nM (active),–,7940 nM (active),7940 nM (active),–,inactive,inactive,–,inactive,–,10000 nM (active),–,–,7080 nM (active),inactive
CCCC(C)C1(CC)C(=O)NC(=S)NC1=O (stereo not drawn),inactive,inactive,inactive,inactive,inactive,inactive,inactive,inactive,inactive,inactive,inactive,inactive,inactive,inactive,inactive,inactive,inactive,inactive,inactive,inactive
C#C[C@]1(O)CC[C@H]2[C@@H]3CCC4=CC(=O)CCC4(C)[C@H]3CCC21C (stereo partly drawn),inactive,inactive,inactive,inactive,inactive,inactive,inactive,inactive,inactive,inactive,inactive,inactive,inactive,inactive,inactive,inactive,inactive,inactive,inactive,inactive
CC(=O)Oc1ccc2c3c1OC1[C@@H](OC(C)=O)C=C[C@H]4[C@H](C2)N(C)CC[C@]314 (stereo partly drawn),inactive,inactive,inactive,inactive,inactive,inactive,inactive,inactive,inactive,inactive,inactive,inactive,inactive,inactive,inactive,inactive,inactive,inactive,inactive,inactive
CC(=O)O[C@H]1C[C@H](O[C@H]2[C@@H](O)CC(O[C@H]3[C@@H](O)C[C@H](O[C@H]4CC[C@@]5(C)[C@H](CC[C@@H]6[C@@H]5CC[C@]5(C)[C@@H](C7=CC(=O)OC7)CC[C@]65O)C4)O[C@@H]3C)O[C@@H]2C)O[C@H](C)[C@H]1O[C@@H]1O[C@H](CO)[C@@H](O)[C@H](O)[C@H]1O (stereo partly drawn),–,inactive,–,inactive,inactive,inactive,inactive,inactive,inactive,inactive,inactive,inactive,inactive,inactive,inactive,inactive,inactive,inactive,inactive,inactive
